Over roughly 16,000 sequences, “rpm ratio (pull-down/input)” has its median near 0.94; the highest 2% begin near 1.7. The sample as a whole holds a higher share of the highest values than the screen did.

Consider 33 sequences from paper PMC12820563, “FoxP3 forms a head-to-head dimer in vivo and stabilizes its multimerization on adjacent microsatellites”.

The target in this experiment is T1, MBP-FoxP1dN (Mus musculus, UniProt P58462 326-579).
T1 sequence: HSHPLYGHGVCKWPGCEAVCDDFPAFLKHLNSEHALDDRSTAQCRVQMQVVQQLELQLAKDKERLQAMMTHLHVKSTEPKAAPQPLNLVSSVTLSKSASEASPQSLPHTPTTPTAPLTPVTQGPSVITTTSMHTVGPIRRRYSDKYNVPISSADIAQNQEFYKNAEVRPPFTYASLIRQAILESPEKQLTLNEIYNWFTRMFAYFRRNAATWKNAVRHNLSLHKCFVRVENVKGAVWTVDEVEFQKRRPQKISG
Kind of experiment: PD-seq (MBP pull-down with sequencing); 20 mM Tris-HCl pH 7.5, 100 mM NaCl, 1.5 mM MgCl2, 0.4 uM protein, 0.1 uM dsDNA library, 30 min, room temperature, amylose pull-down; high values mean tight binding. Particulars: protein: recombinant; tags: His6-MBP; chain copies: 2; dsDNA, one strand shown. Put shortly:
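A degenerate double-stranded DNA library, filled in with Klenow, was added at 0.1 µM to 0.4 µM His6-MBP-tagged mouse FoxP3 or FoxP1 fragment lacking the N-terminus, expressed in E. coli. Incubation lasted 30 min at room temperature in Tris pH 7.5 buffer with NaCl and MgCl2, after which complexes were collected on amylose resin, washed three times, digested with proteinase K to free the DNA, barcoded by PCR and sequenced by Illumina. Binding is the pooled-replicate reads-per-million enrichment of pull-down over input.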
For the sequence “GATGATTGTTCTCCCAGCTGATGAATTCTTCATCTCGAGTAAACAAATTTTCCTAATCTTTCTGTTCAAGCGCCATCTAC”, the binding signal is 0.813 RPM ratio (pull-down/input). On to “GATGATTGTTCTCCCAGCTGATGAATTCTAAAAATCGAGTAAACAAATTTTCCTAATCTTTCTGTTCAAGCGCCATCTAC”, for which the binding signal was 0.995 RPM ratio (pull-down/input). Next, “GATGATTGTTCTCCCAGCTGATGAATTTTTATTTTCGAGTAAACAAATTTTCCTAATCTTTCTGTTCAAGCGCCATCTAC”: 2.75 RPM ratio (pull-down/input); “GATGATTGTTCTCCCAGCTGATGAATTGGACTATTCGAGTAAACAAATTTTCCTAATCTTTCTGTTCAAGCGCCATCTAC”: 0.893 RPM ratio (pull-down/input). As for “GATGATTGTTCTCCCAGCTGATGAATTATCCGATTCGAGTAAACAAATTTTCCTAATCTTTCTGTTCAAGCGCCATCTAC”, the binding signal was 0.95 RPM ratio (pull-down/input). Regarding “GATGATTGTTCTCCCAGCTGATGAATTCCTCCTGTCGAGTAAACAAATTTTCCTAATCTTTCTGTTCAAGCGCCATCTAC”, the binding signal was 0.729 RPM ratio (pull-down/input). Next, “GATGATTGTTCTCCCAGCTGATGAATTGAATTGTTCGAGTAAACAAATTTTCCTAATCTTTCTGTTCAAGCGCCATCTAC”: 0.984 RPM ratio (pull-down/input).

As for “GATGATTGTTCTCCCAGCTGATGAATTCGATTCTTCGAGTAAACAAATTTTCCTAATCTTTCTGTTCAAGCGCCATCTAC”, the binding signal was 0.855 RPM ratio (pull-down/input). As to “GATGATTGTTCTCCCAGCTGATGAATTCGTTGTATCGAGTAAACAAATTTTCCTAATCTTTCTGTTCAAGCGCCATCTAC”, the binding signal was 1.3 RPM ratio (pull-down/input). Take “GATGATTGTTCTCCCAGCTGATGAATTCAGTCGTTCGAGTAAACAAATTTTCCTAATCTTTCTGTTCAAGCGCCATCTAC”: the binding signal is 0.873 RPM ratio (pull-down/input). As to “GATGATTGTTCTCCCAGCTGATGAATTTATAATATCGAGTAAACAAATTTTCCTAATCTTTCTGTTCAAGCGCCATCTAC”, the binding signal was 1.31 RPM ratio (pull-down/input). Turning to “GATGATTGTTCTCCCAGCTGATGAATTTTTTTATTCGAGTAAACAAATTTTCCTAATCTTTCTGTTCAAGCGCCATCTAC”, the binding signal is 0.953 RPM ratio (pull-down/input). Next, “GATGATTGTTCTCCCAGCTGATGAATTATATCAATCGAGTAAACAAATTTTCCTAATCTTTCTGTTCAAGCGCCATCTAC”: 1.16 RPM ratio (pull-down/input); “GATGATTGTTCTCCCAGCTGATGAATTGGTATTTTCGAGTAAACAAATTTTCCTAATCTTTCTGTTCAAGCGCCATCTAC”: 2.46 RPM ratio (pull-down/input); “GATGATTGTTCTCCCAGCTGATGAATTTGGCGTCTCGAGTAAACAAATTTTCCTAATCTTTCTGTTCAAGCGCCATCTAC”: 0.85 RPM ratio (pull-down/input).

Regarding “GATGATTGTTCTCCCAGCTGATGAATTGCAATGTTCGAGTAAACAAATTTTCCTAATCTTTCTGTTCAAGCGCCATCTAC”, the binding signal was 1.42 RPM ratio (pull-down/input). Next, “GATGATTGTTCTCCCAGCTGATGAATTGATGCATTCGAGTAAACAAATTTTCCTAATCTTTCTGTTCAAGCGCCATCTAC”: 1.74 RPM ratio (pull-down/input); “GATGATTGTTCTCCCAGCTGATGAATTTAGTTTATCGAGTAAACAAATTTTCCTAATCTTTCTGTTCAAGCGCCATCTAC”: 1.89 RPM ratio (pull-down/input). Take “GATGATTGTTCTCCCAGCTGATGAATTTGATTTATCGAGTAAACAAATTTTCCTAATCTTTCTGTTCAAGCGCCATCTAC”: the binding signal was 1.23 RPM ratio (pull-down/input). Next, “GATGATTGTTCTCCCAGCTGATGAATTAACGAGCTCGAGTAAACAAATTTTCCTAATCTTTCTGTTCAAGCGCCATCTAC”: 0.81 RPM ratio (pull-down/input). For the sequence “GATGATTGTTCTCCCAGCTGATGAATTTGCTATGTCGAGTAAACAAATTTTCCTAATCTTTCTGTTCAAGCGCCATCTAC”, the binding signal was 1.06 RPM ratio (pull-down/input). Consider “GATGATTGTTCTCCCAGCTGATGAATTGTTTGCTTCGAGTAAACAAATTTTCCTAATCTTTCTGTTCAAGCGCCATCTAC”, for which the binding signal was 2.2 RPM ratio (pull-down/input). As to “GATGATTGTTCTCCCAGCTGATGAATTGCAATCATCGAGTAAACAAATTTTCCTAATCTTTCTGTTCAAGCGCCATCTAC”, the binding signal is 1.48 RPM ratio (pull-down/input). As for “GATGATTGTTCTCCCAGCTGATGAATTGTTTATCTCGAGTAAACAAATTTTCCTAATCTTTCTGTTCAAGCGCCATCTAC”, the binding signal is 2.68 RPM ratio (pull-down/input). As for “GATGATTGTTCTCCCAGCTGATGAATTCCGGGATTCGAGTAAACAAATTTTCCTAATCTTTCTGTTCAAGCGCCATCTAC”, the binding signal is 0.754 RPM ratio (pull-down/input).

On to “GATGATTGTTCTCCCAGCTGATGAATTGTGTGCCTCGAGTAAACAAATTTTCCTAATCTTTCTGTTCAAGCGCCATCTAC”, for which the binding signal was 1.14 RPM ratio (pull-down/input).

In the case of “GATGATTGTTCTCCCAGCTGATGAATTTGATGTTTCGAGTAAACAAATTTTCCTAATCTTTCTGTTCAAGCGCCATCTAC”, the binding signal is 1.16 RPM ratio (pull-down/input). Next, “GATGATTGTTCTCCCAGCTGATGAATTCCCTACCTCGAGTAAACAAATTTTCCTAATCTTTCTGTTCAAGCGCCATCTAC”: 0.836 RPM ratio (pull-down/input); “GATGATTGTTCTCCCAGCTGATGAATTAAATCACTCGAGTAAACAAATTTTCCTAATCTTTCTGTTCAAGCGCCATCTAC”: 1.09 RPM ratio (pull-down/input); “GATGATTGTTCTCCCAGCTGATGAATTCTAAAGATCGAGTAAACAAATTTTCCTAATCTTTCTGTTCAAGCGCCATCTAC”: 0.85 RPM ratio (pull-down/input). Next, “GATGATTGTTCTCCCAGCTGATGAATTTTTTTTATCGAGTAAACAAATTTTCCTAATCTTTCTGTTCAAGCGCCATCTAC”: 0.958 RPM ratio (pull-down/input). As to “GATGATTGTTCTCCCAGCTGATGAATTGGGTGCTTCGAGTAAACAAATTTTCCTAATCTTTCTGTTCAAGCGCCATCTAC”, the binding signal was 0.861 RPM ratio (pull-down/input). “GATGATTGTTCTCCCAGCTGATGAATTGGTACCTTCGAGTAAACAAATTTTCCTAATCTTTCTGTTCAAGCGCCATCTAC”: the binding signal is 0.97 RPM ratio (pull-down/input).
